The list is not random: actives were taken first. Their share in the collection is about 10%.
GPT2 inh: inhibitors of human GPT2 alanine aminotransferase; Recombinant GPT2, coupled pyruvate oxidase/HRP Amplex Red fluorescence; Potency, µM (top dose mostly 57.7 µM), for the others: at the top dose activity change, negative = inhibition, actives largely listed as inhibitors; 100,000 compounds, 0.25% hits; AID 1671188; further: on the % scale 0 is the no-effect control and ±100 the full control effect; nearly all actives have a fitted effect of over 60% in size
Target sequence (Q8TD30 whole entry, looked up): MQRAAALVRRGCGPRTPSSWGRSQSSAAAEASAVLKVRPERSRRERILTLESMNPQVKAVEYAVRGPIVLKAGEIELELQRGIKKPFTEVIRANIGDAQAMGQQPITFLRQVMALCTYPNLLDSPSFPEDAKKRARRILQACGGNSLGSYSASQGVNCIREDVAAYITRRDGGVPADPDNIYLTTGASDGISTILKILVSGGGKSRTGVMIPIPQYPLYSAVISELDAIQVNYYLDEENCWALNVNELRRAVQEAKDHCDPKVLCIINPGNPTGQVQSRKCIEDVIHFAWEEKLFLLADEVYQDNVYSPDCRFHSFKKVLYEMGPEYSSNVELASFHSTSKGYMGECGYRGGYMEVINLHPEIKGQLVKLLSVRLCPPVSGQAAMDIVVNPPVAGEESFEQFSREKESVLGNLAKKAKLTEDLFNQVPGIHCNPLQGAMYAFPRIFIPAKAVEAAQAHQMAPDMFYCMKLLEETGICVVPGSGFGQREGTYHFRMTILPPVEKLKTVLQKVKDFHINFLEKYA
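Fluorescence of coupled pyruvate oxidase/HRP/Amplex Red system (50uM Amplex, 30 min, dark) reports pyruvate formed by GPT2. Enzyme reaction: 10ng/uL GPT2, 2mM L-alanine, 250uM a-KG, 30 min room temperature, pH 7.5; 50uM AOA control.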
NIH3T3 tox: kills NIH 3T3 cells; NIH 3T3 viability, CellTiter-Glo ATP luminescence, 48-72 h; Potency, µM (doses to about 96.7 µM), inactives show at the top dose activity change, negative = cytotoxicity, actives largely listed as inhibitors; 94,000 compounds, 4.3% hits; further: on the % scale 0 is the no-effect control and ±100 the full control effect; nearly all actives have a fitted effect of over 55% in size
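First NIH 3T3 cells are plated at 400 cells/well; next compound is pinned in; then plates incubate 48 or 72 hr at 37 °C; finally CellTiter-Glo is added and luminescence read after 10 min.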
FLuc inh-1: blocks purified firefly luciferase enzyme activity; P08659; purified P. pyralis luciferase, luminescence, biochemical; Potency, µM (series often up to 115 µM), actives largely listed as inhibitors; 76,000 compounds, 2.5% hits; AID 1347043; further: on the % scale 0 is the no-effect control and ±100 the full control effect; nearly all actives have a fitted effect of over 65% in size
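Purified P. pyralis luciferase (10nM final) in 50mM Tris acetate pH 7.5, 10mM Mg acetate, 0.01% Tween-20, 0.05% BSA with 10uM D-luciferin and 10uM ATP. Compounds titrated qHTS. Luminescence imaged on CCD.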
HEK293 tox: HEK 293 cell cytotoxicity; HEK 293 viability, ATP luminescence (CellTiter-Glo), 48-72 h; Potency, µM (highest dose often 115 µM), without a hit: at the top dose activity change, negative = cytotoxicity, usual class: inhibitors; 94,000 compounds, 6.6% hits; AID 1345083; further: on the % scale 0 is the no-effect control and ±100 the full control effect; nearly all actives have a fitted effect of over 60% in size
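qHTS cytotoxicity; HEK 293, 250 cells/well; compound pinned; 48 or 72 hr, 37 degree Celsius, 5% CO2, 95% humidity; CellTiter-Glo, 10 min RT; luminescence (ATP).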
NPR1 antag: antagonists of human natriuretic peptide receptor Npr1; P16066; HEK293 hNpr1 GloSensor cGMP, ANP-stimulated luminescence; Potency, µM (series often up to 46.3 µM), for the others: at the top dose activity change, negative = inhibition, most hits filed as inhibitors; 76,000 compounds, 1.6% hits; calls by dose curve; further: on the % scale 0 is the no-effect control and ±100 the full control effect; nearly all actives have a fitted effect of over 60% in size
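Compound pre-incubated 30 min at room temperature on GloSensor-loaded HEK293 cells stably carrying hNpr1 and the pGS-40F cGMP biosensor. Stimulation uses hNppA at 0.1 nM final; luminescence is taken at baseline and 20 min post-agonist.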
FLuc SDR -ATP: binders stabilizing firefly luciferase, without ATP | 1,300 compounds, 7.8% hits | Potency, µM (doses to about 32.7 µM), for the others: at the top dose activation (signal gain), hits mostly activators | AID 1963318 | shares compounds with FLuc inh-1 | Purified FLuc-C-HiBiT, Nano-Glo HiBiT luminescence, no ATP; further: nearly all actives have a fitted effect of over 55% in size
FLuc SDR ATP: binders stabilizing firefly luciferase, plus ATP | shares compounds with FLuc inh-1 | purified FLuc-C-HiBiT + ATP, HiBiT complementation luminescence | Potency, µM (doses to about 32.7 µM), for the others: top-dose activation (gain of signal), actives largely listed as activators | 1,300 compounds, 8.7% hits | AID 1963319;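 further: signal reports ligand binding via conformational change of the enzyme rather than luciferase catalysis; % of control where 0% means no effect; nearly all actives have a fitted effect of over 55% in size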
FLuc inh-2: firefly luciferase enzyme inhibition; purified FLuc-C-HiBiT enzyme, luciferin luminescence; 1,300 compounds, 42% hits; shares compounds with FLuc inh-1; Potency, µM (series often up to 32.7 µM), for the others: at the top dose activity change, negative = inhibition, hits mostly inhibitors; further: on the % scale 0 is the no-effect control and ±100 the full control effect; nearly all actives have a fitted effect of over 70% in size
Starred values were filed as active, the others as inactive; i = inactive; ? = inconclusive; · = no result given; [ ] = dose if it differs, or a comment. Unless noted, the call rests on the fitted dose curve; in most records, active means well fitted curve in the direction sought with a large enough effect; inconclusive means small, poorly fitted or top-dose-only effect, or another doubt; inactive means no such curve, though single readings can be large; an effect the other way counts as inactive or inconclusive. Potency means the concentration at half of the fitted maximal effect.

SMILES	GPT2 inh	NIH3T3 tox	FLuc inh-1	HEK293 tox	NPR1 antag	FLuc SDR -ATP	FLuc SDR ATP	FLuc inh-2
COc1ccc(-c2nc(C)nc3c2CCN(C(=O)c2ccc4c(c2)OCO4)CC3)cc1	i	-26.0%	i	?	0.0%	·	·	·
O=C(Nc1ccccc1C(=O)O)c1ccccc1	·	·	·	·	·	17.8%	10.1%	?
CCN(C)C(C)C(=O)N1CCc2onc(-c3ccc(C(F)(F)F)cc3)c2C1 (centres undefined)	-17.0%	?	i	?	-2.0%	·	·	·
Cc1ccc(-c2nnc(SCc3ccccc3C#N)o2)cc1	·	·	·	·	·	16.5%	?	2.21µM*
CCN1CCN(C(=O)Cn2c(C)ccc(NC(=O)Nc3ccc(C)cc3)c2=O)CC1	-15.1%	-1.8%	4.47µM*	-13.8%	-7.2%	?	?	4.95µM*
CC(C)NC(=O)C1CCN(C(=O)c2ncn3c2COC(c2ccccc2)C3)CC1 (centres undefined)	i	-11.8%	3.55µM*	-8.2%	0.0%	12.9%	4.42µM*	3.51µM*
O=C(C1CCC1)N1CCOc2ccc(CN3CCCCCC3)cc2C1	i	-18.1%	·	?	·	·	·	·
Cc1cc(C)nc(N2CC3(COCC(=O)N(Cc4cccc(OC(F)(F)F)c4)C3)C2)n1	-13.9%[88.5 µM]	-7.3%[138 µM]	i	?	8.0%[70.6 µM]	·	·	·
Cc1cc(-c2cc3c(cn2)CN(Cc2ccccc2O)CCN3)ccn1	-5.0%[88.5 µM]	?	5.62µM*	?	?	21.0%[49.3 µM]	13.0%[49.3 µM]	?
Cc1noc(C)c1[S+](=O)([O-])NC1CCN(c2nc3ncccc3o2)C1 (centres undefined)	i	-15.6%	·	-0.8%	·	·	·	·
CC(C)N1C[C@H](O)C[C@H]1c1nnc2n1CCN(C(=O)c1cnccn1)CC2	i	-25.3%	i	0.1%	-20.0%	·	·	·
COc1ccc(C(=O)NCCn2ccn3nc(-c4cc(C)ccc4C)cc3c2=O)cc1OC	i	?	i	?	-19.3%	·	·	·
O=C(c1ccc(F)cc1)N1CCc2nc(C3CC3)nc(-c3ccc(Cl)cc3)c2C1	-5.9%	?	i	?	7.3%	·	·	·
Cn1ccc2c(C(=O)NCc3cccnc3)nc(-c3ccc(N4CCOCC4)cc3)cc21	4.9%[88.5 µM]	?	14.1µM*	112µM*	-11.5%[70.6 µM]	15.5%[49.3 µM]	10.8%[49.3 µM]	?
O=C(Cc1cccc(Cl)c1)NC1CCCN(Cc2ccc(-c3cncnc3)cc2)C1 (centres undefined)	i	?	·	?	·	·	·	·
COC1CCN(C(=O)c2cnc3c(c2)N(C(=O)Cc2cn(C)c4ccccc24)CCC3)CC1	0.3%	?	i	3.4%	-1.6%	·	·	·
O=C(Nc1ccc([C@H]2OCC(=O)N(C3CCOCC3)[C@@H]2CO)cc1)c1ccc(C(F)(F)F)cc1	-1.6%	-17.9%	10µM*	-5.0%	-0.2%	?	14.6%	?
CNC(=O)C1CCCN1Cc1cccc(-c2cccc(OC)c2)c1 (centres undefined)	-7.5%	?	·	?	·	·	·	·
CC1CCCCN1c1csc2ccc(F)cc2c1=O (centres undefined)	·	·	·	·	·	29.3%	19.3%	8.81µM*
COCCNC(=O)c1nc2c(o1)CCN(Cc1ccc(F)c(Cl)c1)CC2	0.0%[88.5 µM]	?	i	?	?	·	·	·
CN(CCc1ccccn1)c1ccc(-c2nc(COc3ccccc3)no2)cn1	?	?	8.91µM*	35.5µM*	?	12.8%	14.8%	?
Cc1ccc(-c2noc(-c3ccccc3Br)n2)cc1	·	·	·	·	·	?	?	1.57µM*
Cc1ccc(NC(=O)/C=C/c2ccccc2Cl)cc1Cl	·	·	·	·	·	13.4%	11.1%	?
CCNC(=O)C1C(c2cccc(NC(=O)c3ccc(C)cc3)c2)OC(=O)N1Cc1ccc(F)cc1 (centres undefined)	i	?	2.24µM*	?	11.2µM*	16.5%	1.57µM*	1.76µM*
CC(=O)N1CCNc2cc(-c3ccccc3F)ncc2C1	·	·	·	·	·	15.3%[65.7 µM]	12.1%[65.7 µM]	?
SMILES	GPT2 inh	NIH3T3 tox	FLuc inh-1	HEK293 tox	NPR1 antag	FLuc SDR -ATP	FLuc SDR ATP	FLuc inh-2
Cc1ccc2c(c1)sc1nc(-c3cc4ccccc4oc3=O)cn12	·	·	·	·	·	28.6%	?	0.248µM*
Clc1cccc(-c2nc(-c3ccccn3)no2)c1	·	·	·	·	·	3.94µM*	?	0.989µM*
C[C@@H]1C(=O)O[C@H]2[C@H]1CC[C@@]1(C)Cc3sc(NC(=O)c4c(F)cccc4F)nc3[C@@H](C)[C@H]21	-4.9%	-28.8%	2.24µM*	?	?	20.5%	19.4%	9.89µM*
Cc1cc(C)c2[nH]c(C(=O)NCc3nc(-c4ccccn4)no3)c(C)c2c1	i	?	?	?	-0.8%	·	·	·
CC(=O)Nc1ccc(C(=O)N2CCC3(CC2)N=C(c2ccc(C)cc2)NO3)cc1	3.1%	-9.6%	i	?	-8.5%	·	·	·
CN(CCO)c1ccc(-c2nc(CCCc3ccccc3)no2)cn1	-9.7%	-29.0%	6.31µM*	?	-0.3%	15.1%	13.8%	?
CN(C1CCc2ccccc2C1)[S+](=O)([O-])c1cccs1 (centres undefined)	i	?	i	?	3.3%[70.6 µM]	12.0%[49.3 µM]	6.4%[49.3 µM]	-9.1%[49.3 µM]
Fc1ccc2nc([C@H]3CCN(Cc4ccccc4F)C3)[nH]c2c1	i	79.4µM*	3.16µM*	?	?	27.4%[49.3 µM]	17.5%[49.3 µM]	14.3µM*
CC(C)Cc1noc(-c2ccc(N3CCCC(C(C)(C)O)C3)nc2)n1 (centres undefined)	?	?	i	?	-11.1%	·	·	·
Cc1ccccc1CNC[C@H]1Cn2ccnc2CO1	-7.8%[88.5 µM]	-8.2%[174 µM]	i	-12.5%[230 µM]	0.0%[70.6 µM]	·	·	·

Screening data from PubChem BioAssay.
